# Screening data deposited in PubChem by several laboratories.
# The list is not random: actives were taken first. Their share in the collection is about 9.6%.
# L major viab: reduces viability of Leishmania major promastigotes. resazurin fluorescence viability. inhibition, % at 10 µM. hit rate 9% among 200,000; in the data active = inhibition above about 50%;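 note: promastigotes grown with compound for 44 hours at 28 °C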
# PTEN del growth: PTEN-deleted cell growth suppression; viability, % at 10 µM; AID 827; HCT116 PTEN-null viability, CellTiter-Glo, 60 h; hits give low values; hit rate 1.2% among 140,000;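 active = viability at or below a set limit, 4 SD under the median of all tested compounds, cut at about 3.7% in these data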;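 note: PTEN knockout HCT116 line with beta catenin targeted HCT116 as companion control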
# Autophagy HCS: modulators of autophagy; calls only at 10 µM (by protocol); hit rate 0.98% among 190,000; MEF GFP-LC3 puncta imaging; test concentration mostly 10 µM;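 active = percentage of spot-positive cells more than 3 SD above its plate mean, without a fluorescence outlier flag or 80% toxicity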;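 note: spot-positive cell cutoff set from DMSO-treated cells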
# Insulin prom up: MIN6 insulin promoter up-regulation; AID 1625; z-score at 5 µM; hit rate 0.3% among 190,000; MIN6 insulin promoter-GFP reporter, high-content imaging; hits give high values;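 active = z-score above 3 at 5 µM with at least 500 cells counted in the well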
# HCT116 bCat-KO: beta-catenin-lacking colon tumor cell growth suppression; HCT116 beta-catenin knockout viability, CellTiter-Glo, 60 h; hits give low values; hit rate 1.5% among 140,000; viability, % at 10 µM;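 active = viability at or under a set limit, the compound median less 4 SD, cut at about 6% in these data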;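 note: 0% = Hyamine 1622 control at 20 µM and 100% = untreated cell control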
# INS promoter inh: TRM-6 insulin promoter activity inhibition; TRM-6 cells (human fetal islet line), insulin promoter-eGFP reporter, imaging; reporter expression induced with tamoxifen; inhibition, % at 2 µM; hit rate 0.9% among 130,000; AID 1273;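 active = inhibition above the mean plus 3 SD, with well images judged a real hit on visual review, cut at about 60% in these data, passing the limit was not always enough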
# Starred values were filed as active, the others as inactive; i = inactive; . = no result shown; + = active, no number.
SMILES,L major viab,PTEN del growth,Autophagy HCS,Insulin prom up,HCT116 bCat-KO,INS promoter inh
OCCNCc1ccc(-c2ccccc2)cc1,63*,85,i,-0.17,85,.
CCN(CC)CCOc1ccc2c(c1)C(=NO)c1cc(OCCN(CC)CC)ccc1-2,100*,2.0*,+,-2.5,1.9*,-5
O=C(Cn1nnc(-c2cccs2)n1)NCc1ccccc1,-11,.,i,0.6,.,32
O=C(NCCC1=CCCCC1)c1ccc(=O)oc1,-2,95,i,0.4,98,.
COc1ccc(/C=C/C(=O)NC(=S)Nc2cc3oc4ccccc4c3cc2OC)cc1,50*,31,i,0.08,47,19
O=C(OCCN1C(=O)c2ccccc2C1=O)c1cc(S(=O)(=O)N2CCOCC2)ccc1Cl,4,107,i,0.57,89,-7
Cc1ccnc(NS(=O)(=O)c2ccc(NC(=O)c3cc(-c4ccccc4)nc4ccccc34)cc2)n1,-6,96,i,-0.23,89,33
Cc1ccc(/C(O)=C2/C(=O)C(=O)N(CCN3CCOCC3)C2c2cccnc2)cc1 (stereo unspecified),-9,98,i,0.29,94,.
COCCCn1c(N)c(-c2nc3ccccc3n2C)c2nc3ccccc3nc21,37,82,i,0.41,76,-46
O=[N+]([O-])c1c(NCCCO)cc(Sc2nc3ccccc3s2)c2nonc12,26,3.6*,i,.,2.3*,25
COc1cc(-c2nnc3n(CCc4ccccc4)c(=O)c4ccccc4n23)cc(OC)c1OC,72*,89,i,1.3,89,50
Cc1cc(C(=O)NC(=S)Nc2ccccc2N2CCCC2)ccc1[N+](=O)[O-],-4,70,i,-0.31,77,.
COc1cc(OC)c(NC(=O)c2c(-c3ccccc3)noc2C)cc1Cl,94*,91,i,-0.38,93,79*
CC(=O)Nc1ccc(-c2csc(Nc3ccc(S(N)(=O)=O)cc3)n2)cc1,0,.,i,0.05,.,.
O=C1CC(N2CCN(Cc3ccc4c(c3)OCO4)CC2)C(=O)N1Cc1ccc(N2CCCC2=O)cc1 (stereo unspecified),7,92,i,0.17,94,0
Cc1cc(C)cc(-n2c(C)cc(C(=S)N3CCOCC3)c2C)c1,55*,74,i,0.55,69,3
Cc1ccc(CNC(=O)C(OC(=O)c2ccco2)C(C)C)cc1 (stereo unspecified),-1,89,i,1.2,98,-33
COc1ccc(C(=O)NCc2nnc(SCC(=O)N3CCc4ccccc43)n2Cc2ccccc2)cc1,64*,99,i,2.8,96,-11
COc1ccc(/C=N/Nc2cc(N(C)C)nc(N(C)C)n2)cc1,98*,57,i,-0.58,70,17
Cc1ccc(-c2nc3ccccc3s2)cc1NC(=S)NC(=O)c1cccc2ccccc12,19,1.7*,i,0.03,1.3*,-31
Cc1cc(C)c2c(N)c(C(=O)c3ccc(Cl)c(Cl)c3)sc2n1,100*,.,i,.,.,70*
COc1cnn(-c2ccc(F)cc2)c(=O)c1Br,-8,.,i,0.48,.,-44
CC1=C(C(=O)Nc2ccccn2)C(c2ccccc2Cl)NC(=S)N1 (stereo unspecified),0,.,i,-0.24,.,-30
CCOC(=O)COc1ccc(/C=C/[N+](=O)[O-])c(OCC(=O)OCC)c1,100*,1.9*,i,-0.44,4.0*,.
COc1cccc(OCCOCC(O)CN2CCN(Cc3ccc(Cl)cc3)CC2)c1 (stereo unspecified),52*,76,i,.,72,18
SMILES,L major viab,PTEN del growth,Autophagy HCS,Insulin prom up,HCT116 bCat-KO,INS promoter inh
CC(/C=N/N1CCN(c2ccccc2)CC1)=C\c1ccccc1,-2,101,i,0.33,81,.
Cc1cc(C(=O)CSc2nnc(-c3ccccc3)o2)c(C)n1CC1COc2ccccc2O1 (stereo unspecified),3,67,i,0.83,66,19
CS(=O)(=O)NCc1nnc(SCc2ccc(C(F)(F)F)cc2)o1,.,.,.,0.11,.,.
COc1cc(/C=N/NC(=O)CN2CCCCC2)ccc1OCc1ccccc1,95*,96,i,0.85,92,-35
O=C(N/N=C/c1cccc(Oc2ccccc2)c1)c1cc[n+]([O-])cc1,5,.,i,0.04,.,.
Cc1ccc(C(=O)NCC(=O)OCC(=O)NC2CCS(=O)(=O)C2)cc1C (stereo unspecified),52*,93,i,-0.13,93,-46
CC(/C=C1\SC(=S)N(NC(=O)c2ccccc2C)C1=O)=C\c1ccccc1,3,91,i,0.91,93,.
COc1ccc(N/C=C\C(=O)c2ccc3c(c2)OCO3)cc1OC,88*,96,i,0.16,91,-51
Fc1ccc(-c2ccc(/C=N\n3cnnc3)o2)cc1Cl,95*,97,i,-0.53,103,-14
CCn1c(SCc2nnc(-c3ccccc3)o2)nnc1-c1ccc(S(=O)(=O)N2CCCC2)cc1,99*,87,i,0.54,89,-33
COc1cccc(NC(=S)Nc2cccnc2)c1,51*,103,i,-0.14,100,-7
Cc1cccc(C)c1OCCOC(=O)c1n[nH]c2ccccc12,10,.,i,0.02,.,-7
O=C(Nc1ccc(N2CCN(Cc3ccccc3Cl)CC2)cc1)c1cccnc1,-5,91,i,.,82,-37
Cc1ccccc1-n1nc2c(c1NC(=O)c1ccc(S(=O)(=O)N(C)C)cc1)CSC2,5,76,i,0.33,81,.
CC(=O)c1ccc(OCC(O)CN2CCN(Cc3ccc4c(c3)OCO4)CC2)cc1 (stereo unspecified),93*,93,.,-0.83,77,.
COc1cc(-c2nnc(SCc3c(F)cccc3Cl)o2)cc(OC)c1OC,82*,78,i,-0.87,87,22
CCOC(=O)N1CCN(S(=O)(=O)c2cc(-c3nn4c(C)nnc4c4ccccc34)ccc2C)CC1,26,32,i,1,24,16
COc1cc([N+](=O)[O-])cc(/C=N/NC(=O)c2ccc(C)nc2)c1O,-9,90,i,0.63,92,.
CCOc1ccc(S(=O)(=O)N(C(=O)c2ccco2)c2cc3sc(=O)oc3c3ccccc23)cc1,97*,53,i,-0.66,51,-15
CCOC(=O)N1CCN(C(=O)C2CCCN(Cc3nc(-c4ccc(Cl)cc4)oc3C)C2)CC1 (stereo unspecified),2,34,+,-0.71,24,.
O=C(CSc1nnc(NC(=O)Cc2ccc(F)cc2)s1)NCc1ccco1,-5,.,i,0,.,92*
CCc1cccc(CC)c1NC(=S)/C(=C(\[O-])c1ccc(Cl)s1)[n+]1ccccc1,5,.,i,-0.02,.,.
COc1ccc(NC(=O)Nc2nc3ccccc3s2)cc1,.,.,.,-0.85,.,.
COCCCNCCOCCOc1ccc(C)cc1[N+](=O)[O-],94*,84,i,1.1,88,-40
COc1ccccc1-c1cc(C(F)(F)F)nc(S(=O)(=O)CCCC(=O)N2CCCCC2C)n1 (stereo unspecified),44,49,i,0.41,48,7
Cc1cc(Oc2nc3c(C)cccn3c(=O)c2/C=C(\C#N)S(=O)(=O)c2ccccc2)ccc1Cl,54*,2.3*,i,-0.66,1.6*,.
O=C(CSc1ncnc2sc3c(c12)CCCCC3)NCc1ccco1,-3,27,+,0.18,27,-7
O=C(CSc1nccn1-c1ccc(Cl)cc1)Nc1ccc2c(c1)OCO2,7,82,i,-0.05,77,14
